# PubChem BioAssay (Tox21)
# Values joined by “and” are separate entries in the source; they are usually repeats but may differ in a detail not shown here. Equal values may be shown once. Inconclusive results are not listed. A call without a number means that no potency is given here. Some compounds were tested as several samples or in several runs, with calls that do not always agree. Active and inactive are the calls of the source. Unless noted, the call rests on the fitted dose curve; in most records, active means well fitted curve in the direction sought with a large enough effect in the repeat runs; inconclusive means weak or mixed curves; inactive means no such curve, though single readings can be large; an effect the other way counts as inactive or inconclusive.
# Tests used:
# [1] = qHTS assay to identify small molecule agonists of the hypoxia (HIF-1) signaling pathway - cell viability counter screen (AID 1224844; calls by dose curve; further: nearly all actives have a fitted effect of over 50% in size; further: potency means the concentration at half of the fitted maximal effect)
# Procedure, shortened: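 ME-180 HRE-bla cells, 2,000/well, 0.5% dialyzed FBS; 5 hr settle, 17 hr compound at 37C/5% CO2; CCF4-AM reporter read first, then CellTiter-Glo luminescence after 30 min RT.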
# [2] = qHTS assay to identify small molecule antagonists of the estrogen related receptor (ERR) signaling pathway from Tox21 library (AID 1224848); further: nearly all actives have a fitted effect of over 50% in size; further: potency means the concentration at half of the fitted maximal effect
# Procedure, shortened: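 Luminescent reporter read-out (ONE-Glo) from NTP's ERR cell line after 18 h treatment at 37 C with DMSO-dissolved Tox21 compounds; cells pre-plated 6 h beforehand at 2,000 per well.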
# [3] = qHTS assay to identify small molecule agonists of the estrogen related receptor (ERR) signaling pathway from Tox21 library (AID 1224849; calls by dose curve; further: nearly all actives have a fitted effect of over 15% in size); details: ERR reporter cell line, ONE-Glo luciferase, 18 h; at 92.4 µM (top of the series) unless noted
# Procedure, shortened: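 ERR cells, 6 h pre-incubation 37 C/5% CO2; cpd in DMSO pinned; 18 h 37 C; ONE-Glo added, 30 min RT; luminescence read. Agonist mode, qHTS.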
# [4] = qHTS RealTime-Glo MT Cell Viability Assay in HepG2 cells - 24 hour (AID 1224867); further: nearly all actives have a fitted effect of over 50% in size; further: potency means the concentration at half of the fitted maximal effect
# Procedure, shortened: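 Compound treatment began 5 h after plating HepG2 cells (600/well) with NanoLuc luciferase and prosubstrate. Plates stayed at 37 C for 40 h; luminescence was captured at six time points, 0 h through 40 h.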
# [5] = qHTS RealTime-Glo MT Cell Viability Assay in HEK293 cells - 32 hour (AID 1224868); further: nearly all actives have a fitted effect of over 50% in size; further: potency means the concentration at half of the fitted maximal effect; on activity change, negative = cytotoxic: top concentration of the series differs between compounds
# Procedure, shortened: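 Quantitative high-throughput screen of the Tox21 10K library in HEK293: cells and RealTime-Glo reagents plated together, compound added at 5 h, luminescence monitored through 40 h at 37 C.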
# [6] = A CellTox Green Cytotoxicity Assay to monitor cytotoxicity in HEK293 cells - 0 hour (AID 1224869); further: nearly all actives have a fitted effect of over 50% in size
# Procedure, shortened: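 Nonlytic real-time cytotoxicity: HEK293 + CellTox Green reagent plated, 5 h preincubation, pintool compound addition (23 nL in DMSO), 37 C for 40 h, fluorescence measured at successive time points.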
# [7] = qHTS RealTime-Glo MT Cell Viability Assay in HepG2 cells - 40 hour (AID 1224870); further: nearly all actives have a fitted effect of over 50% in size; further: potency means the concentration at half of the fitted maximal effect
# Procedure, shortened: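 HepG2 cells (600/well) mixed with RealTime-Glo MT reagent, settled 5 h at 37 C/5% CO2 before compound addition. Nonlytic NanoLuc luminescence from viable-cell prosubstrate reduction read repeatedly during 40 h treatment at 37 C.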
# [8] = qHTS assay to identify small molecule agonists of H2AX - cell viability counter screen (AID 1224847; calls by dose curve; further: top concentration of the series differs between compounds; nearly all actives have a fitted effect of over 30% in size)
# Procedure, shortened: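 Cells plated first: CHO-K1, 1000 per well in 10% FBS medium, incubated overnight at 37C. Then 15-point compound titration added (final DMSO 0.76%) for 3 hr. Finally CellTiter-Glo added and luminescence read.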
# [9] = qHTS assay to identify small molecule agonists of the hypoxia (HIF-1) signaling pathway (AID 1224846; active means well fitted activation curve with a large enough effect in the signal ratio in the repeat runs, not every such curve was filed as active; the % refers to the signal ratio)
# Procedure, shortened: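 Cell line: CellSensor HRE-bla ME-180; 2,000 cells/well; 0.5% dialyzed FBS; 5 h preincubation; DMSO compound pin transfer; 17 h, 37C, 5% CO2; CCF4-AM added; bla FRET signal scored for activation.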
# [10] = qHTS assay to identify small molecule agonists of H2AX (AID 1224845; active means well fitted activation curve with a large enough effect in the signal ratio in the repeat runs, not every such curve was filed as active; the % refers to the signal ratio)
# Procedure, shortened: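 Wild-type CHO-K1 cells, plated overnight, exposed 3hr at 37C to 15 concentrations (0.76% DMSO final). Lysed, then HTRF anti-pH2AX (S139) cryptate and anti-H2AX-d2 antibodies, 24 hr room temperature; 665/620 nm emission read.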
compound,measurement,setting,value
O=C1C2CC=CCC2C(=O)N1SC(Cl)(Cl)Cl (configuration not stated),Potency,[1],6.07 µM (active)
same,Potency,[2],inactive and 30.1 µM (active)
same,"activity change, positive = activation",[3],-8.8% (inactive) and -75.3% (inactive)
same,Potency,[4],inactive and 24.1 µM (active)
same,Potency,[5],43.5 µM (active) and 3.04 µM (active)
same,outcome,[6],inactive
same,Potency,[7],inactive and 19.2 µM (active)
C[C@H](N)C(=O)c1ccccc1,Potency,[1],inactive
same,Potency,[8],inactive
same,Potency,[4],inactive
same,Potency,[5],inactive
NNC(N)=O,Potency,[1],inactive
same,Potency,[8],inactive
same,Potency,[4],inactive
same,Potency,[5],inactive
same,outcome,[6],inactive
O=CCCl,Potency,[1],inactive
same,outcome,[9],inactive
same,Potency,[8],inactive
same,Potency,[4],inactive
same,Potency,[5],inactive
same,outcome,[6],inactive
same,Potency,[7],inactive
CCOP(=S)(OCC)SCCl,Potency,[1],inactive
same,outcome,[9],inactive
same,Potency,[4],inactive
same,Potency,[5],inactive
same,outcome,[6],inactive
N#CN,Potency,[1],inactive
same,outcome,[9],inactive
same,Potency,[8],inactive
same,Potency,[4],inactive
same,Potency,[5],inactive
same,outcome,[6],inactive
same,Potency,[7],inactive
ClCC1CO1 (configuration not stated),outcome,[10],inactive
same,outcome,[9],inactive
same,Potency,[8],inactive
same,Potency,[2],inactive
same,"activity change, positive = activation",[3],-2.49% (inactive)
same,Potency,[4],inactive
same,Potency,[5],inactive
O=C(O)C(Cl)Br (configuration not stated),Potency,[1],inactive
same,outcome,[9],inactive
same,Potency,[8],inactive
same,Potency,[4],inactive
same,outcome,[6],inactive
same,Potency,[7],inactive
CC(O)CCl (configuration not stated),Potency,[1],inactive
same,outcome,[9],inactive
same,Potency,[8],inactive
same,Potency,[4],inactive
same,Potency,[5],inactive
same,Potency,[7],inactive
CNC(=O)NC(O)C(Cl)(Cl)Cl (configuration not stated),Potency,[1],inactive
same,outcome,[9],inactive
same,Potency,[4],inactive
same,Potency,[5],inactive
same,outcome,[6],inactive
same,Potency,[7],inactive
S=C=S,outcome,[10],inactive
same,outcome,[9],inactive
same,Potency,[8],inactive
same,Potency,[2],inactive
same,"activity change, positive = activation",[3],2.11% (inactive)
same,Potency,[4],inactive
same,Potency,[5],inactive
same,outcome,[6],inactive
same,Potency,[7],inactive
CCCCCCCC(=O)Cl,Potency,[1],inactive
same,outcome,[9],inactive
same,Potency,[4],inactive
same,Potency,[5],inactive
same,Potency,[7],inactive
CCC(C)(C#N)N=NC(C)(C#N)CC (configuration not stated),Potency,[1],inactive
same,outcome,[9],inactive
same,Potency,[2],inactive
same,"activity change, positive = activation",[3],3.15% (inactive)
same,Potency,[4],inactive
same,Potency,[5],inactive
same,outcome,[6],inactive
same,Potency,[7],inactive
CN1C(=O)COc2c(C(=O)NC3CN4CCC3CC4)cc(Cl)cc21 (configuration not stated),Potency,[1],inactive
same,outcome,[9],inactive
same,Potency,[8],inactive
same,Potency,[4],inactive
same,Potency,[5],inactive
same,outcome,[6],inactive
same,Potency,[7],inactive
CCCOC(=O)c1cncn1C(C)c1ccccc1 (configuration not stated),outcome,[10],inactive
same,outcome,[9],inactive
same,Potency,[8],inactive
same,Potency,[2],inactive
same,"activity change, positive = activation",[3],0.709% [at 42.5 µM] (inactive)
same,Potency,[4],inactive
same,Potency,[5],inactive
same,outcome,[6],inactive
same,Potency,[7],inactive
CC1NCCOC1c1ccccc1 (configuration not stated),Potency,[1],inactive
same,outcome,[9],inactive
same,Potency,[2],inactive
same,"activity change, positive = activation",[3],0.163% [at 42.5 µM] (inactive)
same,Potency,[4],inactive
same,Potency,[5],inactive
same,outcome,[6],inactive
same,Potency,[7],inactive
CC(C)c1ccc(O)cc1,Potency,[1],inactive
same,outcome,[9],inactive
same,Potency,[2],inactive
same,"activity change, positive = activation",[3],-0.432% (inactive)
same,Potency,[4],inactive
same,Potency,[5],inactive
same,outcome,[6],inactive
same,Potency,[7],inactive
CCCCOC(C)=O,Potency,[1],inactive
same,outcome,[9],inactive
same,Potency,[4],inactive
same,Potency,[5],inactive
same,outcome,[6],inactive
same,Potency,[7],inactive
CCOC(=O)C(Cl)Cc1cc(-n2nc(C)n(C(F)F)c2=O)c(F)cc1Cl (configuration not stated),Potency,[1],inactive
same,outcome,[9],inactive
same,Potency,[8],inactive
same,Potency,[4],inactive
same,Potency,[5],inactive
same,outcome,[6],inactive
same,Potency,[7],inactive
CNC(=O)O/N=C(/CSC)C(C)(C)C,Potency,[1],inactive
same,outcome,[9],inactive
same,Potency,[8],inactive
same,Potency,[4],inactive
same,Potency,[5],inactive
same,outcome,[6],inactive
same,Potency,[7],inactive
C=C(C)[C@H]1CN[C@H](C(=O)O)[C@H]1CC(=O)O,Potency,[1],inactive
same,Potency,[8],inactive
same,Potency,[4],inactive
same,Potency,[5],inactive
same,outcome,[6],inactive
same,Potency,[7],inactive
ClC(Cl)(Cl)Cl,outcome,[10],inactive
same,outcome,[9],inactive
same,Potency,[8],inactive
same,Potency,[2],inactive
same,"activity change, positive = activation",[3],-3.58% (inactive)
same,Potency,[4],inactive
same,Potency,[5],inactive
same,outcome,[6],inactive
same,Potency,[7],inactive
Brc1c(Br)c(Br)c(Br)c(Br)c1Br,"activity change, negative = cytotoxicity",[1],-35.3% [at 6.97 µM] (inactive)
same,activation,[9],-0.641% [at 7.01 µM] (inactive)
same,"activity change, negative = cytotoxicity",[4],-11.6% [at 6.97 µM] (inactive)
same,cytotoxicity,[6],20.1% [at 6.97 µM] (inactive)
same,"activity change, negative = cytotoxic",[7],-3.64% [at 6.97 µM] (inactive)
Nc1c(Cl)c(F)nc(OCC(=O)O)c1Cl,outcome,[10],inactive
same,outcome,[9],inactive
same,Potency,[8],inactive
same,Potency,[2],inactive
same,"activity change, positive = activation",[3],0.0677% (inactive)
same,Potency,[4],inactive
same,Potency,[5],inactive
same,outcome,[6],inactive
same,Potency,[7],inactive
CC(=O)OCC1=C(C(=O)O)N2C(=O)[C@@H](N)[C@H]2SC1,"activity change, negative = cytotoxicity",[1],-17.2% [at 15.8 µM] (inactive)
same,"activity change, negative = cytotoxicity",[8],3.73% [at 31.6 µM] (inactive)
same,"activity, negative = inhibition",[2],15.1% [at 19 µM] (inactive)
same,"activity change, positive = activation",[3],9.57% [at 19 µM] (inactive)
same,"activity change, negative = cytotoxicity",[4],0.275% [at 15.8 µM] (inactive)
same,"activity change, negative = cytotoxic",[5],19.8% [at 15.8 µM] (inactive)
same,cytotoxicity,[6],1.32% [at 15.8 µM] (inactive)
same,"activity change, negative = cytotoxic",[7],3.09% [at 15.8 µM] (inactive)
CC1=C2[C@H]3OC(=O)[C@@H](C)[C@@H]3CC[C@@]2(C)C=CC1=O,outcome,[10],inactive
same,outcome,[9],inactive
same,Potency,[8],inactive
same,Potency,[2],inactive
same,"activity change, positive = activation",[3],5.47% [at 42.5 µM] (inactive)
same,Potency,[4],inactive
same,Potency,[5],inactive
same,outcome,[6],inactive
same,Potency,[7],inactive
CC(C)[C@]12CC(=O)[C@H](C)[C@H]1C2,Potency,[1],inactive
same,outcome,[9],inactive
same,Potency,[8],inactive
same,Potency,[4],inactive
same,Potency,[5],inactive
same,outcome,[6],inactive
same,Potency,[7],inactive
CC(C)(O)C(Cl)(Cl)Cl,Potency,[1],inactive
same,outcome,[9],inactive
same,Potency,[4],inactive
same,Potency,[5],inactive
same,Potency,[7],inactive
